# According to PubChem BioAssay (NCATS):
# Results filed as inconclusive are left out. Values without a mark were called inactive. Active and inactive are the calls of the source. Calls come from the whole dose curve; as a rule, active = well fitted inhibition curve with a large enough effect; inconclusive = small, poorly fitted or top-dose-only effect; inactive = flat fitted curve, though single readings scatter. *1 amine or outer side, *2 acyl side, *3 side chain or, on linkers, in order; H or OH if unused. Where a SMILES comes first, the peptide text is derived from it. Bridges are numbered along the chain shown (N, C = ends). Side-chain parts run from the residue outwards. [ ]: non-standard residue; d: D form. The star is where a group is joined. Ethylenediamine = C(CN[*:2])N[*:1]; Hyp = O=C(O)[C@@H]1C[C@@H](O)CN1; Phg = N[C@H](C(=O)O)c1ccccc1; CO = O=C([*:1])[*:2]; Bn = c1ccc(C*)cc1
# Target: Phospholipid hydroperoxide glutathione peroxidase GPX4 (Homo sapiens) (UniProt P36969)
# Test: Primary qHTS Assay for Inhibitors of Recombinant Selenoprotein Glutathione Peroxidase 4 (GPX4) (AID 1845192); note: nearly all actives have a fitted effect of over 65% in size
# Conditions: recombinant GPX4, GR-coupled NADPH fluorescence, 15 min; series mostly up to 50 µM; activity change, negative = inhibition: at the top concentration
# Outline: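 Steps: GPX4 plus compound, 30 min RT; add GR/GSH/NADPH master mix; start with cumene hydroperoxide; read 340/450 nm fluorescence at 0 and 15 min. Finals were 200 nM GPX4, 1 mM GSH, 0.5 mM CHP, 0.5 mM NADPH, 100 nM GR.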
# % is set by controls: 0 for no effect and ±100 for the full control effect; potency is the fitted concentration of half-maximal effect.
# Sequence of Phospholipid hydroperoxide glutathione peroxidase GPX4 (Homo sapiens) (P36969 whole entry, looked up): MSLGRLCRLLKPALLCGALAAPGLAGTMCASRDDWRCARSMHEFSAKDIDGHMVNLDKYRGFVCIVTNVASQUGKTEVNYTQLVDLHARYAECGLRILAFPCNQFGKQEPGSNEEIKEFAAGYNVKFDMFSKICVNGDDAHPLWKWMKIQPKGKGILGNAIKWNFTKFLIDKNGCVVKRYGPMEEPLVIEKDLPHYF
SMILES,"activity change, negative = inhibition",outcome,Potency
CC(C)(C)NCC(O)COc1ccccc1C#N (stereo not drawn),-10.2%,,
"C[C@@H]1NC(=O)[C@@H]2CCCN2C(=O)[C@H](CC(N)=O)NC(=O)[C@@H]2CSSC[C@H](N)C(=O)N[C@H]3CSSC[C@H](NC1=O)C(=O)N[C@@H]([C@@H](C)O)C(=O)NCC(=O)N[C@H](C(=O)N[C@@H](Cc1ccc(O)cc1)C(=O)O)CSSC[C@H](NC(=O)[C@H](Cc1ccc(O)cc1)NC(=O)[C@H](CCC(=O)O)NC3=O)C(=O)N2 (H-CCEYCCNPACTGCY-OH; disulfide 1-6, 2-10, 5-13)",-21.2% [at 27.8 µM],,
NC(=O)C1CCCN1C(=O)C(Cc1cnc[nH]1)NC(=O)C1CCC(=O)N1 (stereo not drawn),-16.6%,,
CCC(=O)O[C@@H]1[C@@H](C)O[C@@H](O[C@H]2[C@H](N(C)C)[C@@H](O)[C@H](O[C@H]3[C@@H](CC=O)C[C@@H](C)[C@@H](OC(C)=O)/C=C/C=C/C[C@@H](C)OC(=O)C[C@@H](OC(=O)CC)[C@@H]3OC)O[C@@H]2C)C[C@]1(C)OC(C)=O,-14.8%,,
OCc1cc(C(O)CNCCCCCCOCCOCc2c(Cl)cccc2Cl)ccc1O (stereo not drawn),-2.73%,,
CC1(C)S[C@@H]2[C@H](NC(=O)[C@H](NC(=O)N3CCNC3=O)c3ccccc3)C(=O)N2C1C(=O)O (stereo partly drawn),,inactive,
NCCCC[C@@H]1NC(=O)[C@@H](Cc2c[nH]c3ccccc23)NC(=O)[C@H](c2ccccc2)NC(=O)[C@@H]2C[C@@H](OC(=O)NCCN)CN2C(=O)[C@H](Cc2ccccc2)NC(=O)[C@H](Cc2ccc(OCc3ccccc3)cc2)NC1=O (cyclo([Hyp]([CO-Ethylenediamine])[Phg][dW]KY(Bn)F)),,inactive [at 27.8 µM],
CCCN1C[C@H](C)[C@@H](O)[C@](C)(O)[C@@H](CC)OC(=O)[C@H](C)[C@@H](O[C@H]2C[C@@](C)(OC)[C@@H](O)[C@H](C)O2)C(C)[C@@H](O[C@@H]2O[C@H](C)C[C@H](N(C)C)[C@H]2O)[C@](C)(O)C[C@H]1C (stereo partly drawn),,inactive,
CCCCCCCCCCCCCCCC(=O)OC1C(SC)OC(C(NC(=O)C2CC(CCC)CN2C)C(C)Cl)C(O)C1O (stereo not drawn),,inactive,
O[C@@H]1[C@@H](O)[C@@H](O)OC[C@@H]1O,,inactive [at 150 µM],
CCCCC(CC)COC(=O)c1ccc(Nc2nc(Nc3ccc(C(=O)OCC(CC)CCCC)cc3)nc(Nc3ccc(C(=O)OCC(CC)CCCC)cc3)n2)cc1 (stereo not drawn),4.63%,,
OC(CCN1CCCCC1)(c1ccccc1)C1CCCC1 (stereo not drawn),1.7%,,
Cc1cc(O)ccc1C(C)(C)C,4.57%,,
CCC1OC(=O)[C@H](C)C(=O)[C@H](C)[C@@H](OC2O[C@H](C)C[C@H](N(C)C)[C@H]2O)[C@](C)(OC)C[C@@H](C)C(=O)[C@@H](C)[C@@H]2N(CCCCn3cnc(-c4cccnc4)c3)C(=O)O[C@]12C (stereo partly drawn),,inactive,
CCC(=O)O[C@]1(C(=O)COC(C)=O)CC[C@H]2[C@@H]3CCC4=CC(=O)CC[C@]4(C)[C@H]3[C@@H](O)C[C@@]21C,-5.03%,,
CO[C@H]1C[C@H](O[C@@H]2[C@H](C)O[C@H](O[C@@H]3/C(C)=C/C[C@@H]4C[C@@H](C[C@]5(C=C[C@H](C)[C@@H](C6CCCCC6)O5)O4)OC(=O)[C@@H]4C=C(C)C(O)[C@H]5OC/C(=C\C=C\[C@@H]3C)[C@]54O)C[C@@H]2OC)O[C@@H](C)[C@@H]1O (stereo partly drawn),-20.9%,,
C=C1/C(=C/C=C2\CCC[C@]3(C)[C@@H]([C@H](C)CCCC(O)(C(F)(F)F)C(F)(F)F)CC[C@@H]23)C[C@@H](O)C[C@@H]1O,,,14.1 µM (active)
CC(C)(C)NC(=O)N[C@H](C(=O)N1C[C@H]2[C@@H]([C@H]1C(=O)NC(CC1CCC1)C(=O)C(N)=O)C2(C)C)C(C)(C)C (stereo partly drawn),4.62%,,
